Rows were chosen to be rich in hits. Some 6.2% of all compounds tested hit in one or more screens of this group.
LASV entry inh = Lassa virus entry inhibition; Lassa virus pseudotype entry inhibition, cell reporter; Potency, µM (series often up to 37.9 µM), for the others: at the top dose activity change, negative = inhibition, actives largely listed as inhibitors; 300,000 compounds, 1.2% hits; AID 540256; calls by dose curve; tested in HEK293 cells; further: potency means the concentration at half of the fitted maximal effect; nearly all actives have a fitted effect of over 50% in size
HCMV antiviral = blocks human cytomegalovirus replication; HFF cells, HCMV-luciferase reporter, 72 h; hits give low values; activity change, negative = inhibition, % at 57.5 µM; 410,000 compounds, 4.5% hits; in the data active means activity change below about -60%; inconclusive means no clear call, values can overlap the other calls; inactive means above about -39%
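Screen run at 2 compound doses on HFFs infected with reporter HCMV, MOI 1 PFU/cell. Luciferase activity from cell lysates at 72 h post infection gave inhibition relative to buffer-only and Salinomycin wells.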
Marburg entry inh = Marburg virus entry inhibition. Marburg virus pseudotyped entry inhibition, cell reporter. Potency, µM (series often up to 37.8 µM), without a hit: at the top dose activity change, negative = inhibition, most hits filed as inhibitors. 300,000 compounds, 1.8% hits. AID 540276; calls by dose curve; tested in HEK293 cells; further: potency means the concentration at half of the fitted maximal effect
FMDV inh = blocks foot and mouth disease virus; Potency, µM (doses to about 57.9 µM), for inactives: at the top dose activity change, negative = inhibition, hits mostly inhibitors; AID 1159524; FMDV antiviral cell-based qHTS; 410,000 compounds, 1.2% hits; calls by dose curve; tested in HEK293T cells; further: read-out not given here; potency means the concentration at half of the fitted maximal effect; nearly all actives have a fitted effect of over 45% in size
* = called active by the depositor; ? = inconclusive; · = no result given; + = active, no number; [ ] = dose if it differs, or a comment. On the % scale 0 is the no-effect control and ±100 the full control effect.

SMILES | LASV entry inh | HCMV antiviral | Marburg entry inh | FMDV inh
FC(F)(F)c1nnc(Nc2ccc(Cl)cc2)s1 | -34% | -38 | -10%[46.1 µM] | ?
Cc1ccccc1NC(=O)NC1CCCCC1C (stereo not drawn) | 3% | 35 | ? | 1%
CC(C)N1CCc2c(sc(NC(=O)c3ccc([N+](=O)[O-])o3)c2C(N)=O)C1 | · | -98* | · | ·
COC(=O)c1c(C(=O)OC)n(CCCN)c2ccc(C)cc12 | ? | -10 | 8.2µM* | 4%
CCOP(=O)(OCC)c1nc(-c2ccc(C)cc2)oc1NCc1ccccc1 | -15% | -61* | ? | -3%
Nc1cccc(-c2nc3ncccc3o2)c1 | ? | 62 | 8% | 0%
COCCN(CCNC(=O)c1ccc(NC2=NC3CS(=O)(=O)CC3S2)cc1)Cc1ccco1 (stereo not drawn) | · | 22 | · | -15%
CC(C)N(Cc1nc(-c2ccccc2)no1)C(=O)c1ccc(Cl)cc1 | · | -89* | · | -25%
COC(=O)c1c(C)[nH]c(C(=O)/C=C/c2ccccc2)c1C | -2% | -4 | ? | -15%
CCOc1ccc(CNS(=O)(=O)c2c(C(=O)N3CCC(C)CC3)c(C)n(C)c2C)cc1OC | 7%[46.1 µM] | 8 | · | 11%
Oc1ccc(/C=N/N=C(c2ccccc2)c2ccccc2)c(O)c1O | ? | ? | ? | -6%
Nc1nc(NC2CCCC2)cc(=O)[nH]1 | 3% | 32 | 26% | -10%
COC1CC(C)NC(=S)N1 (stereo not drawn) | 12% | 38 | ? | -14%
Fc1ccccc1Cn1c2[n+](c3ccc(C(F)(F)F)cc31)CCCCC2 | -11%[46.1 µM] | -68* | -5%[46.1 µM] | -18%
CCOc1cc(/C=C/c2cc(C(F)(F)F)[nH]c(=O)n2)ccc1O | ? | -98* | ? | ?
COc1ccc(NC(=O)Nc2nc(C(N)Cc3ccc(C(F)(F)F)cc3)cs2)cc1 (stereo not drawn) | · | -103* | · | ?
Cc1ccc(NC(=O)c2cc(S(=O)(=O)N3CCc4ccccc43)cn2C)cc1 | · | -16 | · | ?
O=c1cc(NS(=O)(=O)c2ccccc2)nc(SCc2ccc(Cl)cc2)[nH]1 | 9% | -16 | ? | -13%
Cc1ccc(S(=O)(=O)Nc2ccccc2-c2ccccc2NS(=O)(=O)c2ccc(C)cc2)cc1 | -25% | 28 | ? | -26%
Nc1nccc(/C=C/c2c(F)cccc2Cl)n1 | 3% | -68* | -26%[46.1 µM] | 0%
CCc1ccccc1Nc1nc(N)nc(COC(=O)CCNS(=O)(=O)c2ccccc2)n1 | 10% | -24 | ? | -16%
COc1ccc(C(=O)N2CCC[C@@]3(CCN(C(=O)Nc4cccc(C#N)c4)C3)C2)cc1 | · | · | · | 4%
COc1ccc(OC)c2sc(N(Cc3cccnc3)C(=O)c3ccco3)nc12 | 13%[46.1 µM] | + | · | -22%
COc1cccc(NC(=O)CCc2nc(-c3ccc(C(C)(C)C)cc3)no2)c1 | ? | -82* | ? | ?
Nc1c(-c2ccccc2)cnn1-c1cccc(C(F)(F)F)c1 | 18% | -106* | 13% | 23%
SMILES | LASV entry inh | HCMV antiviral | Marburg entry inh | FMDV inh
COc1ccc(/C=C2/CSC/C(=C/c3ccc(OC)c(OC)c3)C2=O)cc1OC | 3.2µM* | -101* | 3.5µM* | 3.5µM*
OC(COC(c1ccc(F)cc1)c1ccc(F)cc1)CN1CCc2ccccc2C1 (stereo not drawn) | -22% | -61* | ? | -21%
CCCCNCCCOc1cccc(Cl)c1Cl | -1% | -22 | 15µM* | ·
CCOC(=O)N1CCC(NC(=O)C2CCN(c3nc(-c4ccc(OC)cc4)no3)CC2)CC1 | -7% | -65* | -22% | ?
O=C(Nc1cccc(F)c1)C1CCN(S(=O)(=O)c2ccc3[nH]c4c(c3c2)CCCCC4)CC1 | ? | + | · | 0%
CC(C)c1ccc(NC(=O)CCNC(=O)Cn2ccc3ccccc3c2=O)cc1 | ? | 29 | 10%[46.1 µM] | 3%
COc1cc(C(O)CO)ccc1OS(=O)(=O)O (stereo not drawn) | 14% | -73* | ? | -2%
CN(C)c1cccc(C(=O)N/N=C/c2ccccc2F)c1 | 10µM* | 111 | ? | -54%
CS(=O)(=O)N(Cc1ccccc1)c1ccccc1C(=O)Nc1ccccc1C(=O)NCc1ccco1 | -2% | -3 | 4.1µM* | -23%
O=C(CS(=O)c1cccc(C(F)(F)F)c1)Nc1ccccc1Cl (stereo not drawn) | 5% | -6 | -27% | -2%
CCOC(=O)c1ccc(Oc2c(C)oc3cc(OS(C)(=O)=O)ccc3c2=O)cc1 | 5% | -77* | ? | 0%
O=C(c1ccco1)N1CCN(Cc2cccc3ccccc23)CC1 | 10µM* | -16 | 5µM* | -8%
O=C(CCCC(=O)NCc1ccccc1)NCc1ccccc1 | -1% | -32 | 13% | -22%
O=C(NNC(=O)c1ccccc1-c1ccccc1C(=O)O)c1ccccc1 | -1%[46.1 µM] | -25 | 13%[46.1 µM] | -4%
Cc1ccc(C(=O)Nc2cccc3[nH]c(C(F)(F)F)nc23)cc1 | ? | -96* | ? | -23%
CS(=O)(=O)N1CCC[C@@]2(CCN(C(=O)Nc3ccccc3)C2)C1 | · | · | · | 6%
Nc1c(Cl)ncnc1N/N=C/c1ccnc2ccccc12 | 3% | -14 | 0% | 16%
CN(C)C(=O)C#Cc1ccccc1 | ? | -4 | -7% | 11%
CCCCCc1c(-c2ccccc2F)ncn1CCc1ccccc1OC | · | ? | · | 32µM*
CCOC(=O)c1ccc(NC(=O)Nc2ccon2)cc1 | · | + | · | 13%
c1ccc(N2CCN(Cc3ccnc4ccccc34)CC2)cc1 | -25% | -83* | ? | -4%
COc1ccc(CCN2C(=O)c3cccc4c(C(=O)N5CCCCC5)ccc(c34)C2=O)cc1OC | ? | -65* | ? | 14µM*
O=S(=O)(NCCSc1nnnn1-c1ccccc1)c1cccs1 | 2% | -81* | ? | 5%
COc1ccc(NC(=O)C2=CC(c3ccc4c(c3)OCO4)=NS(=O)(=O)N2C)cc1 | 0%[46.1 µM] | -3 | 2%[46.1 µM] | -12%
Cc1ccc(-c2csc(NC(=O)c3cccc(S(=O)(=O)N4CCN(C)CC4)c3)n2)cc1 | -4% | 16 | -2% | 13µM*
SMILES | LASV entry inh | HCMV antiviral | Marburg entry inh | FMDV inh
O=C(O)c1ccc(S(=O)(=O)N2CCCc3ccccc32)cc1 | · | 34 | · | -12%
COc1cccc(Cn2cccc(NC(=O)Nc3cccc(C#N)c3)c2=O)c1 | · | -62* | · | -11%
CCN(CC(=O)Nc1c(F)cccc1F)C(=O)c1cccc(-n2cccc2)c1 | 14% | -19 | -9%[46.1 µM] | -6%
Cc1ccc(C(=O)N/N=C/c2ccc(-c3ccccc3[N+](=O)[O-])o2)cn1 | 18% | -64* | 5% | -25%
O=C(Nc1cc(C(F)(F)F)ccc1F)C1CCCC1 | -1% | 16 | 1% | 22%
O=C(Nc1ccccc1)N(C1=NCCCCS1)c1ccccc1 | 14% | -104* | -7% | 9%
COc1ccccc1CCNS(=O)(=O)c1cn(C)c(=O)n(C)c1=O | · | -27 | · | -23%

High-throughput results as filed in PubChem BioAssay.
